Inconclusive results are not listed. Active and inactive are the calls of the source. Unless noted, calls follow the shape of the dose curve; as a rule, active = well fitted curve in the direction sought with a large enough effect in the repeat runs; inconclusive = weak or mixed curves; inactive = no such curve, though single readings can be large; an effect the other way counts as inactive or inconclusive.
What was measured:
[1] = qHTS assay to identify small molecule antagonists of the peroxisome proliferator-activated receptor delta (PPARd) signaling pathway - cell viability counter screen (AID 743213); also: nearly all actives have a fitted effect of over 50% in size; also: potency is read from the fitted curve at half-maximal effect
Method in brief: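 Same-well viability: cells pre-incubated 5 h, dosed with compound plus 300 nM L165041, kept 17 h at 37 C, FRET substrate 2 h RT, then CellTiter-Glo 30 min RT and luminescence.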

[2] = qHTS assay to identify small molecule antagonists of the farnesoid-X-receptor (FXR) signaling pathway - cell viability counter screen (AID 743221; active = well fitted cell-killing curve with a large enough effect in the repeat runs, not every such curve was filed as active; also: % is scaled to controls: 0 for no effect and ±100 for the full control effect; nearly all actives have a fitted effect of over 50% in size)
Method in brief: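 GeneBLAzer FXR-UAS-bla HEK 293T cells, compound plus chenodeoxycholic acid (50 uM final), 16 h at 37 C. CellTiter-Glo added to the same wells after the beta-lactamase read; luminescence read after 30 min at room temperature as viability.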

[3] = qHTS assay to identify small molecule agonists of the vitamin D receptor (VDR) signaling pathway - cell viability counter screen (AID 743224); also: series mostly up to about 63 µM; % is scaled to controls: 0 for no effect and ±100 for the full control effect; nearly all actives have a fitted effect of over 50% in size
Method in brief: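 CellTiter-Glo viability readout on VDR-bla cells, measured after 16 h of compound treatment at 37C in the same wells.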

[4] = qHTS assay to identify small molecule antagonists of the vitamin D receptor (VDR) signaling pathway - cell viability counter screen (AID 743225); also: % is scaled to controls: 0 for no effect and ±100 for the full control effect; nearly all actives have a fitted effect of over 50% in size
Method in brief: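 VDR-UAS-bla HEK 293T cells were plated and incubated 4 h at 37C, then dosed with compound plus 3 nM (final) 1-alpha,25-dihydroxyvitamin D3 for 16 h. After the 2 h beta-lactamase read, viability in the same wells was read as CellTiter-Glo luminescence after 30 min at room temperature.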

[5] = qHTS assay to identify small molecule agonists of the NFkB signaling pathway (AID 1159509; active = well fitted curve in the direction sought with a large enough effect in the signal ratio in the repeat runs, not every such curve was filed as active; the % refers to the signal ratio; also: series mostly up to about 61 µM; % is scaled to controls: 0 for no effect and ±100 for the full control effect)
Method in brief: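 Beta-lactamase reporter assay run in quantitative high-throughput format on an NF-kB-responsive ME-180 line, with 5 hr compound treatment and a FRET-based blue/green fluorescence readout.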

[6] = qHTS assay to identify small molecule agonists of the NFkB signaling pathway - cell viability counter screen (AID 1159515; calls by dose curve; also: series mostly up to about 61 µM; % is scaled to controls: 0 for no effect and ±100 for the full control effect; nearly all actives have a fitted effect of over 55% in size)
Method in brief: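 Tox21 library compounds were tested for cytotoxicity against NFkB-bla ME-180 cells during a 5 hr exposure at 37 C. CellTiter-Glo luminescence served as the viability read-out.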

[7] = qHTS assay to identify small molecule agonists of the endoplasmic reticulum stress response signaling pathway (AID 1159516; active = well fitted activation curve with a large enough effect in the signal ratio in the repeat runs, not every such curve was filed as active; the % refers to the signal ratio; also: % is scaled to controls: 0 for no effect and ±100 for the full control effect)
Method in brief: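 Fluorescence at 460 and 530 nm (405 nm excitation) reports beta-lactamase from an ER stress response element in HeLa cells treated 5 hr at 37 C.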

[8] = qHTS assay to identify small molecule agonists of the endoplasmic reticulum stress response signaling pathway - cell viability counter screen (AID 1159517; calls by dose curve)
Method in brief: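 After overnight attachment, ESRE-bla HeLa cells were treated with Tox21 library compounds for 5 hr. CellTiter-Glo luminescence, read 30 min post-addition at room temperature, reported viability.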

[9] = target: Nuclear receptor ROR-gamma (Homo sapiens) (UniProt P51449); experiment: qHTS assay to identify small molecule antagonists of the retinoid-related orphan receptor gamma (ROR-gamma) signaling pathway (AID 1159521)
Method in brief: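 Tet-on ROR-gamma CHO cells with ROR response element-luciferase reporter; compounds added 2 hr before 1 uM doxycycline induction, then 16 hr at 37 C. Antagonism scored as decreased ONE-Glo luminescence.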

[10] = qHTS assay to identify small molecule agonists of the AP-1 signaling pathway - cell viability counter screen (AID 1159525; calls by dose curve; also: nearly all actives have a fitted effect of over 55% in size)
Method in brief: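 Intracellular ATP by Cell Titer Glo luminescence (30 min, RT) in the same ME-180 AP-1-bla wells after the 5 h compound exposure at 37 °C. Normalised to tetra n-octyl ammonium bromide and DMSO controls.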

[11] = qHTS assay to identify small molecule agonists of the AP-1 signaling pathway (AID 1159526; calls by dose curve; also: % is scaled to controls: 0 for no effect and ±100 for the full control effect)
[12] = qHTS assay to identify small molecule agonists of the RXR signaling pathway - cell viability counter screen (AID 1159529); also: nearly all actives have a fitted effect of over 50% in size; also: potency is read from the fitted curve at half-maximal effect
Method in brief: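 RXR-alpha-UAS-bla HEK 293T cells in medium with 2% charcoal-stripped FBS were pre-incubated 5 hr, then compound-treated 16 hr at 37 C. Viability was read by CellTiter-Glo luminescence in the same wells as the beta-lactamase assay, with tetraoctyl ammonium bromide as positive control.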

[13] = target: Peroxisome proliferator-activated receptor delta (Homo sapiens) (UniProt Q03181); experiment: qHTS assay to identify small molecule antagonists of the peroxisome proliferator-activated receptor delta (PPARd) signaling pathway (AID 743215; active = well fitted inhibition curve with a large enough effect in the signal ratio in the repeat runs, not every such curve was filed as active; the % refers to the signal ratio;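 also: cells stimulated with agonist L165041 at 300 nM final during compound exposure; series mostly up to about 62 µM; % is scaled to controls: 0 for no effect and ±100 for the full control effect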)
Chain of Peroxisome proliferator-activated receptor delta (Homo sapiens) (Q03181 whole entry, looked up): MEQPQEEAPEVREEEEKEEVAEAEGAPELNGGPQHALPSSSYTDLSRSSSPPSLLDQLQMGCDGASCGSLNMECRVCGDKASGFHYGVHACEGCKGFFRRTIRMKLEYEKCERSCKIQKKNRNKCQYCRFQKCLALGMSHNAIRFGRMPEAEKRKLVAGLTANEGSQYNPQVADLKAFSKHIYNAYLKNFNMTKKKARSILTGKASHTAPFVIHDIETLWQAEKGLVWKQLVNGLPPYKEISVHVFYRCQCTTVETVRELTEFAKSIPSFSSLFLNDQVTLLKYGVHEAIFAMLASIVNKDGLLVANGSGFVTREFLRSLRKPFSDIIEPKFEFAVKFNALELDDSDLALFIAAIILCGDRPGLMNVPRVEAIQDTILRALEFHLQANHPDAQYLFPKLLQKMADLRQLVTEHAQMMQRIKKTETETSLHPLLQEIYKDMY
Method in brief: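 Here, a reporter line (HEK293H, beta-lactamase under a UAS) measures PPARd signaling. Compounds are tested against agonist L165041 at 300 nM final concentration over 17 h at 37 C, with fluorescence read after substrate.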

[14] = target: Bile acid receptor (Homo sapiens) (UniProt Q96RI1); experiment: qHTS assay to identify small molecule antagonists of the farnesoid-X-receptor (FXR) signaling pathway (AID 743217; active = well fitted inhibition curve with a large enough effect in the signal ratio in the repeat runs, not every such curve was filed as active; the % refers to the signal ratio; also: % is scaled to controls: 0 for no effect and ±100 for the full control effect)
Chain of Bile acid receptor (Homo sapiens) (Q96RI1 whole entry, looked up): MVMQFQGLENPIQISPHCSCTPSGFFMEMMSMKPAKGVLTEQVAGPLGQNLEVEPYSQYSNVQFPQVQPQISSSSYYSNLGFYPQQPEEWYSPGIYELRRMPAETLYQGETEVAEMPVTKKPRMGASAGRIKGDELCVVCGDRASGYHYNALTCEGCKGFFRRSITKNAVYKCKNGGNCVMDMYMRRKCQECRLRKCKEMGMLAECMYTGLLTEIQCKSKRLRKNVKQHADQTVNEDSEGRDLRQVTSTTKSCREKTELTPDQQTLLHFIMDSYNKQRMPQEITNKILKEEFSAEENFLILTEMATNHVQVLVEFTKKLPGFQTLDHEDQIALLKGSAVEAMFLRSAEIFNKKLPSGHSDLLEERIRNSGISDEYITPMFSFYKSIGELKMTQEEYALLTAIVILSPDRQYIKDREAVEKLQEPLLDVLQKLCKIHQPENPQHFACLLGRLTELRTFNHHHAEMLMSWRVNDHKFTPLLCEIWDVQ
Method in brief: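 Test compounds are pin-transferred onto FXR-bla HEK 293T cells, then chenodeoxycholic acid is added at 50 uM final. After 16 h at 37 °C, LiveBLAzer B/G substrate is applied for 2 h at room temperature and fluorescence read.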

[15] = qHTS assay to identify small molecule agonists of the farnesoid-X-receptor (FXR) signaling pathway - cell viability counter screen (AID 743218); also: % is scaled to controls: 0 for no effect and ±100 for the full control effect; nearly all actives have a fitted effect of over 45% in size
Method in brief: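 Quantitative HTS counter screen measuring ATP-based viability via CellTiter-Glo luminescence in HEK 293T cells carrying a UAS-driven beta-lactamase reporter, after 16 h compound exposure at 37 C.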

[16] = target: Bile acid receptor (Homo sapiens) (UniProt Q96RI1); experiment: qHTS assay to identify small molecule agonists of the farnesoid-X-receptor (FXR) signaling pathway (AID 743220; active = well fitted activation curve with a large enough effect in the signal ratio in the repeat runs, not every such curve was filed as active; the % refers to the signal ratio; also: % is scaled to controls: 0 for no effect and ±100 for the full control effect)
Method in brief: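 FXR-UAS-bla HEK 293T cells carrying a UAS-driven beta-lactamase reporter were plated for 5 h at 37C/5% CO2, then exposed to DMSO-dissolved Tox21 10K compounds for 16 h at 37C. A LiveBLAzer B/G FRET substrate was loaded for 2 h at room temperature before fluorescence reading.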

[17] = target: Vitamin D3 receptor (Homo sapiens) (UniProt P11473); experiment: qHTS assay to identify small molecule agonists of the vitamin D receptor (VDR) signaling pathway (AID 743222; calls by dose curve; also: % is scaled to controls: 0 for no effect and ±100 for the full control effect)
Chain of Vitamin D3 receptor (Homo sapiens) (P11473 whole entry, looked up): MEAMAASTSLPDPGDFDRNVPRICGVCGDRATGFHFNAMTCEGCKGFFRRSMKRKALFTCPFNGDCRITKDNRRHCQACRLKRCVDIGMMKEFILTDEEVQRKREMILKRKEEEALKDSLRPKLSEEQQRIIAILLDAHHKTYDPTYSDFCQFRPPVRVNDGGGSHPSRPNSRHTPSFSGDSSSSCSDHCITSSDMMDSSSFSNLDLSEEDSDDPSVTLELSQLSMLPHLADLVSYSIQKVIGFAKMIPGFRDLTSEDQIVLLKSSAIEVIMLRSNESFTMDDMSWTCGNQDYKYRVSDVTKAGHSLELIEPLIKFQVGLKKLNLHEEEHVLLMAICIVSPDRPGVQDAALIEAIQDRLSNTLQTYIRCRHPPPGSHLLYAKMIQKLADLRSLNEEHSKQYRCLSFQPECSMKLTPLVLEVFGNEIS
Method in brief: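 Tox21 cell reporter format: VDR-bla line, 16 h compound exposure in 5% CO2 at 37C, then fluorescence intensity after 2 h with LiveBLAzer B/G FRET substrate.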

[18] = qHTS assay to identify small molecule antagonists of the retinoid-related orphan receptor gamma (ROR-gamma) signaling pathway - cell viability counter screen (AID 1159520)
Method in brief: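 Cytotoxicity was read from cellular ATP (CellTiter-Glo luminescence) after 16 hr at 37 C with 1 uM doxycycline induction. The inducer was added 2 hr after compound transfer to Tet-on ROR gamma CHO cells.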

[19] = target: Vitamin D3 receptor (Homo sapiens) (UniProt P11473); experiment: qHTS assay to identify small molecule antagonists of the vitamin D receptor (VDR) signaling pathway (AID 743223; active = well fitted inhibition curve with a large enough effect in the signal ratio in the repeat runs, not every such curve was filed as active; the % refers to the signal ratio; also: % is scaled to controls: 0 for no effect and ±100 for the full control effect)
Method in brief: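 VDR-bla cells were treated with compound plus 3 nM final 1alpha,25-dihydroxyvitamin D3 for 16 h at 37C. Beta-lactamase reporter read by B/G FRET substrate fluorescence after 2 h at room temperature. qHTS format.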

[20] = target: Retinoic acid receptor RXR-alpha (Homo sapiens) (UniProt P19793); experiment: qHTS assay to identify small molecule agonists of the RXR signaling pathway (AID 1159527; calls by dose curve; also: % is scaled to controls: 0 for no effect and ±100 for the full control effect; nearly all actives have a fitted effect of over 35% in size)
Chain of Retinoic acid receptor RXR-alpha (Homo sapiens) (P19793 whole entry, looked up): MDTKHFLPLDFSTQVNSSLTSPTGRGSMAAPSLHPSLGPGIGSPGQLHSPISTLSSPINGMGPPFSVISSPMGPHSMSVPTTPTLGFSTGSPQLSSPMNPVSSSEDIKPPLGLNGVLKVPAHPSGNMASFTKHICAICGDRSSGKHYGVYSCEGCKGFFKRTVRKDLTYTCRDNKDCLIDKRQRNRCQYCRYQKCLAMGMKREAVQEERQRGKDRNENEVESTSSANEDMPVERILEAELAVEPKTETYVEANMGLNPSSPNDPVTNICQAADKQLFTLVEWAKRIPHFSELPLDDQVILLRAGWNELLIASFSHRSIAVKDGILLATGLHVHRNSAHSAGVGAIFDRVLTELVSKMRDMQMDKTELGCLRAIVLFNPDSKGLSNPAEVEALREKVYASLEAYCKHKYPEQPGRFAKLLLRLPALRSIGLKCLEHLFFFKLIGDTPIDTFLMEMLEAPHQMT
Method in brief: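 GeneBLAzer RXR-alpha-UAS-bla HEK 293T cells in 2% charcoal-stripped FBS medium were exposed to compounds for 16 hr at 37 C in agonist mode. Beta-lactamase reporter read as 460/530 nm FRET ratio after 2 hr substrate loading.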

CC(=O)Oc1cccc2c1C(=O)c1c(OC(C)=O)cc(C(=O)O)cc1C2=O
inactive: Potency [1] | Potency [2] | outcome [3] | outcome [4] | outcome [5] | outcome [6] | outcome [7] | outcome [8] | Potency [9] | outcome [10] | Potency [11] | Potency [12]

CCOc1ccccc1O
inactive: Potency [1] | outcome [13] | outcome [14] | Potency [15] | outcome [16] | Potency [2] | outcome [17] | outcome [3] | outcome [4] | outcome [5] | outcome [6] | outcome [7] | Potency [18] | Potency [9] | outcome [10] | Potency [11] | Potency [12]

CC1(C)[C@@H]2CC[C@]3(C2)[C@@H]1C(=O)CCC3(C)C
inactive: Potency [1] | outcome [13] | outcome [14] | Potency [15] | outcome [16] | Potency [2] | outcome [19] | outcome [3] | outcome [4] | outcome [5] | outcome [6] | outcome [7] | outcome [8] | Potency [18] | Potency [9] | outcome [20] | Potency [12]

CCC(CC)C(=O)O
inactive: Potency [1] | outcome [13] | Potency [15] | Potency [2] | outcome [17] | outcome [19] | outcome [3] | outcome [4] | outcome [5] | outcome [6] | outcome [7] | outcome [8] | Potency [9] | outcome [10] | Potency [11] | Potency [12]

COc1ccc(C(=O)Nc2ccccc2)cc1[N+](=O)[O-]
inactive: outcome [14] | Potency [15] | outcome [16] | Potency [2] | outcome [3] | outcome [4] | outcome [5] | outcome [6] | outcome [7] | outcome [8] | Potency [18] | Potency [9] | Potency [11]

O=C(O)c1ccc2c(c1)nc(C(=O)NC1CCN(C3CC3)CC1)n2Cc1cc(-c2ccc(Cl)s2)on1
inactive: Potency [1] | outcome [14] | outcome [16] | Potency [2] | outcome [3] | outcome [4] | outcome [5] | outcome [6] | outcome [7] | outcome [8] | activity change, negative = inhibition [9] -14.3% [at 19 µM] | viability change, negative = cytotoxic [10] 0.765% [at 15.8 µM] | activation [11] -0.694% [at 15.8 µM]

Cc1ccc(NC(=O)c2ccc(CN3CCN(C)CC3)cc2)cc1Nc1nccc(-c2cccnc2)n1
inactive: Potency [15] | Potency [2] | outcome [5] | outcome [6] | outcome [7] | outcome [8] | Potency [9] | Potency [11] | Potency [12]

CCCCOc1ccc(N)cc1
inactive: Potency [1] | outcome [13] | outcome [14] | outcome [16] | Potency [2] | outcome [17] | outcome [19] | outcome [3] | outcome [4] | outcome [5] | outcome [6] | outcome [7] | Potency [18] | Potency [9] | outcome [10] | Potency [11] | Potency [12]

Cc1c(N=C=O)cccc1N=C=O
inactive: Potency [1] | Potency [15] | Potency [2] | outcome [17] | outcome [3] | outcome [4] | outcome [5] | outcome [6] | outcome [7] | outcome [8] | Potency [9] | outcome [10] | Potency [11]

CCCCCCCCCCCCCCCCCCCl
inactive: viability change, negative = cytotoxic [1] -29.3% [at 6.26 µM] | ratio activity, negative = inhibition [13] -12.3% [at 6.26 µM] | activity change, negative = inhibition [14] -9.56% [at 5.95 µM] | activation [16] 0.479% [at 5.95 µM] | activity change, negative = cytotoxicity [2] 0.201% [at 5.95 µM] | activation [17] 1.2% [at 6.01 µM] | activity change, negative = cytotoxicity [3] 6.04% [at 5.95 µM] | viability change, negative = cytotoxic [4] -10.5% [at 6.95 µM] | activation [5] -0.691% [at 6.95 µM] | activity, negative = cytotoxic [6] -1.14% [at 6.95 µM] | activation [7] -3.96% [at 6.95 µM] | activity change, negative = cytotoxicity [8] 2.96% [at 6.95 µM] | activity change, negative = inhibition [9] 0.775% [at 8.39 µM] | viability change, negative = cytotoxic [10] 1.66% [at 6.97 µM] | activation [11] -4.53% [at 6.97 µM] | activity change, negative = cytotoxicity [12] 3.39% [at 6.97 µM]

O=C(OCCCCCOC(=O)c1ccccc1)c1ccccc1
inactive: Potency [1] | outcome [13] | Potency [15] | Potency [2] | outcome [3] | outcome [4] | outcome [5] | outcome [6] | outcome [7] | outcome [8] | Potency [9] | outcome [10] | Potency [11] | Potency [12]

CCCCCCCCOCCCN
active: Potency [1] 24.5 µM
inactive: outcome [13] | Potency [2] | outcome [17] | outcome [5] | outcome [6] | outcome [7] | outcome [8] | Potency [9] | outcome [10] | outcome [20]

CC(C)(C)N
inactive: Potency [1] | outcome [13] | Potency [15] | Potency [2] | outcome [17] | outcome [3] | outcome [4] | outcome [5] | outcome [6] | outcome [7] | outcome [8] | Potency [9] | Potency [11] | Potency [12]

CCOC(=O)CC(O)(CC(=O)OCC)C(=O)OCC
inactive: Potency [1] | Potency [15] | Potency [2] | outcome [17] | outcome [3] | outcome [4] | outcome [5] | outcome [6] | outcome [7] | outcome [8] | Potency [9] | outcome [10] | Potency [11] | Potency [12]

CC(C)(C)c1cc(C=O)cc(C(C)(C)C)c1O
inactive: Potency [1] | outcome [14] | Potency [15] | outcome [16] | outcome [17] | outcome [19] | outcome [3] | outcome [5] | outcome [6] | outcome [7] | outcome [8] | Potency [9] | outcome [10] | Potency [11] | Potency [12]

NC(=O)c1ccccc1C(N)=O
inactive: Potency [1] | outcome [13] | Potency [15] | outcome [16] | Potency [2] | outcome [17] | outcome [19] | outcome [3] | outcome [4] | outcome [5] | outcome [6] | outcome [7] | outcome [8] | Potency [9] | outcome [10] | Potency [11]
active: Potency [12] 34.8 µM
